In PubChem BioAssay AID1159580 (chemical genetic matrix, 2015):
The campaign covered roughly 5,500 compounds. About 2,000 (36%) were called active. Another 18% or so got no clear call; they are omitted. Rule as the data show it: active = normalized growth mostly below about 0.91 (no sharp cut-off); inconclusive = no clear call, values can overlap the other calls; inactive = mostly above about 0.92. The list shows a part of the results.

Assay: chemical genetic growth profiling, strain panel (AID 1159580);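 also: tested at 20 µM; growth read once vehicle control cultures reached saturation at 30 °C; 1 = growth at the plate median or of vehicle wells; lower values mean less growth of the strain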
Conditions: S. cerevisiae deletion strains, growth OD

Measured: normalized growth

O=C(O)C1CC(=O)N(Cc2ccccc2Cl)C1 (stereo not drawn)
inactive: locus YAL013W, strain DEP1, active compounds read low 1.01 | locus YBR229C, strain ROT2, active compounds read low 1 | locus YCL061C, strain MRC1, active compounds read low 1.02 | locus YDL101C, strain DUN1, active compounds read low 0.994 | locus YDL134C, strain PPH21, active compounds read low 1.01 | locus YDR150W, strain NUM1, active compounds read low 0.947 | locus YEL061C, strain CIN8, active compounds read low 1.03 | locus YGR078C, strain PAC10, active compounds read low 1.01 | locus YHR030C, strain SLT2, active compounds read low 1.15 | locus YHR087W, strain rtc3, active compounds read low 1.01 | locus YJR043C, strain POL32, active compounds read low 0.966 | locus YJR075W, strain HOC1, active compounds read low 1 | locus YLR039C, strain RIC1, active compounds read low 1.04 | locus YLR058C, strain SHM2 (second series), active compounds read low 1 | locus YLR085C, strain ARP6, active compounds read low 1.04 | locus YLR262C, strain YPT6, active compounds read low 1.01 | locus YML094W, strain GIM5, active compounds read low 1.04 | locus YMR219W, strain ESC1, active compounds read low 1.01 | locus YMR263W, strain SAP30, active compounds read low 1.01 | locus YMR307W, strain GAS1, active compounds read low 1.02 | locus YNL153C, strain GIM3, active compounds read low 0.992 | locus YNL298W, strain CLA4 (second series), active compounds read low 1.07 | locus YNL322C, strain KRE1, active compounds read low 1.01 | locus YNR030W, strain Alg12, active compounds read low 1.03 | locus YOL006C, strain TOP1, active compounds read low 1.08 | locus YPL055C, strain LGE1, active compounds read low 0.931 | locus YPL241C, strain CIN2, active compounds read low 1.11 | locus YPR135W, strain CTF4, active compounds read low 1.06
